Eight molecules from PubChem BioAssay can be followed below.

This assay is described as follows: probe aWnt5a binding to arrayed compounds – biochemical, biotinylated probe, 635/667 nm fluorescence, primary screen (AID 1113).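 Note: score merges 667 nm fluorescence intensity with signal-to-noise per printed feature.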 The note with it: small-molecule microarray, higher = more signal.
`COc1cc(C(O)C2C=CC3C(=O)N(c4ccccc4)C(=O)C3N2Nc2ccccc2F)cc(OC)c1OC` (stereo not drawn): the composite z-score was found to be 0.0357.

`C=CCN1C(=O)[C@@]2(O[C@@H](CCn3cc([C@H](O)c4ccccc4)nn3)[C@H]([Si](C)(C)c3ccc(OC)cc3)[C@H]2C)c2cc(N3C(=O)c4cccc5cccc3c45)ccc21` gave a composite z-score of -0.178.

`COC(=O)[C@H](Cc1ccc(O)cc1)N[C@@H](/C=C/C1CC1)[C@H](O)Cc1ccccc1` had a composite z-score of -0.15.

With `COc1ccc([Si](C)(C)[C@@H]2[C@@H](CC(=O)N3CCC[C@H]3CO)O[C@]3(C(=O)N(Cc4cccc(N5CCCCC5=O)c4)c4ccccc43)[C@H]2C)cc1`, the composite z-score is -0.148.

Molecule `O=C1C[C@@](C(=O)O)(c2ccc([N+](=O)[O-])cc2)[C@@H](c2ccc(CO)cc2)N1C1CCCCC1` gave a composite z-score of 0.0037.

`CCOC(=O)c1cn(C[C@H](Cc2ccccc2)NC(=O)N[C@H](CO)CCc2oc(C(C)=O)c(C(=O)OC)c2C(=O)OC)nn1` had a composite z-score of -0.0816.

Turning to `NCCCCCCNC(=O)[C@@H]1C[C@@H]2C(=O)N3CCC[C@H]3C(=O)N2[C@@H]1c1cccc(OCCO)c1`, the composite z-score is -0.0286.

The molecule `COCCOC(=O)N1C(=O)[C@@]2(c3cc(C#CCCO)ccc31)[C@H](C(N)=O)[C@H]1C(=O)O[C@H](c3ccccc3)[C@H](c3ccccc3)N1[C@@H]2c1ccccc1OCCO` yielded a composite z-score of -0.0445.
